Many of the other results were omitted from the sample, so hits are more common in it than they were.
DUSP3 inh: VHR1 phosphatase inhibitors, primary screen, biochemical, colorimetric, HTS | Dual specificity protein phosphatase 3 (Homo sapiens), P51452 | recombinant VHR phosphatase, colorimetric substrate read-out | inhibition, % at 20 µM | 0.7% of 50,000 active | AID 1992, 2009; in the data active means inhibition above about 60%
Target sequence (P51452 whole entry, looked up): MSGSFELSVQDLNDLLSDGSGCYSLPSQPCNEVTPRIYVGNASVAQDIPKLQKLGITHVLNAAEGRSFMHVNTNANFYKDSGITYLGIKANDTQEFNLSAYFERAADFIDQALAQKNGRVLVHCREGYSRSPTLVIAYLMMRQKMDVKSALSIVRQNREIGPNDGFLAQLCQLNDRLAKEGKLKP
Hits are given with their value; n = inactive.

SMILES	DUSP3 inh
COC(=O)c1ccc(NC(=O)C2(C)CC3c4ccccc4C2c2ccccc23)cc1 (centres undefined)	n
C=CCN1C(=O)/C(=C\c2ccc(-c3ccc(Br)cc3)o2)C(=O)NC1=S	n
Cc1ccc(S(=O)(=O)/N=C2\C=CC(=O)C=C2Cl)cc1	n
O=C(Nc1ccccc1)Nc1nc(C(c2ccccc2)c2ccccc2)cs1	88
CCOC(=O)c1c(N)sc(C)c1-c1ccc(CC(C)C)cc1	64
CCOC(=O)CN1C(=O)/C(=C2\SC(=S)N(c3ccccc3)C2=O)c2ccccc21	n
Cc1cccc(NC(=O)C(C)Oc2ccccc2)c1C (centres undefined)	n
COc1ccccc1N(C=NC#N)CC#N	n
CC1=C(C(=O)OC(C)C)C(c2ccccc2F)CC(=O)N1 (centres undefined)	118
CCCOC(=O)c1ccc(NC(=O)COc2ccc(OC)cc2)cc1	n
O=C(O)/C=C/C(=O)Nc1ccc(N2CCCCC2)cc1	n
COc1ccc(/C=N/N=c2\sc3ccccc3n2C)c(OC)c1	98
O=C1c2ccccc2C(=O)c2c1cccc2N(Cc1ccccc1)C(=O)C(F)(F)F	n
CCOc1cc(C2Nc3ccccc3NC3=C2C(=O)CC(c2ccccc2)C3)cc(Br)c1O (centres undefined)	98.9
O=C1NC(=S)N(c2ccccc2)C(=O)/C1=C/c1ccco1	67
COc1cccc(N2C(=O)C3C4C=CC(C4)C3C2=O)c1 (centres undefined)	n
Cc1cc(Br)ccc1N1C(=O)/C(=C/c2cc(C)n(C)c2C)C(=O)NC1=S	n
COc1ccc(/C=C(/C#N)C(=O)Nc2cccc(Br)c2)cc1C	n
O=C(COc1ccc(Cl)cc1)Nc1ccccc1C(F)(F)F	n
COc1cc2c(cc1OC)CN(c1ccc(C(=O)O)cc1)C(=O)C2	n
COC(=O)c1ccc(COc2cc3oc(=O)cc(-c4ccccc4)c3cc2Cl)cc1	98
COc1ccc([N+](=O)[O-])cc1-c1ccc(C(=O)O)o1	n
Cc1ccc(C(=O)Nc2cccc(NC(=O)c3cccc(Cl)c3)c2)cc1	n
COc1ccc(N2Cc3ccc(C(=O)N/N=C\c4ccc(Br)cc4)cc3C2)cc1	n
O=[N+]([O-])c1ccc(-c2ccc(C(=S)N3CCOCC3)o2)cc1	n
SMILES	DUSP3 inh
CCC(CC)NCc1c[nH]c2ccccc12	n
COc1cc(/C=N/N=c2\sc3ccccc3n2C)ccc1O	n
Cc1ccc(S(=O)(=O)N(CCO)CC(O)Cn2c3ccc(Cl)cc3c3cc(Cl)ccc32)cc1 (centres undefined)	n
CC(C)(C)c1csc(NC(=O)C(c2ccccc2)c2ccccc2)n1	n
N/C(Cc1ccc([N+](=O)[O-])cc1)=N\OC(=O)COc1ccc(Br)cc1	n
COc1ccc(C2CC(=O)C3=C(C2)Nc2ccccc2N(C(C)=O)C3c2ccc(OC)c(OC)c2)cc1 (centres undefined)	n
N#C/C(=C\c1ccc(-c2ccc3c(c2)COC3=O)o1)C(N)=O	n
CCOc1cccc2c1N(C(=O)c1ccccc1)C(C)(C)C(=S)C2=C1SC(C(=O)OC)=C(C(=O)OC)S1	n
COC(=O)C(Cc1ccccc1)N1CC1C(N)=O (centres undefined)	n
O=[N+]([O-])c1cccc(-n2cccc2/C=N/Nc2nc(N3CCOCC3)nc(N3CCOCC3)n2)c1	n
CC(=O)NC1=NC(=O)/C(=C\c2ccc(-c3ccccc3C(=O)O)o2)S1	n
Fc1ccc(NC(=S)Nc2cccc3ccccc23)cc1	n
S=C(S)N(CCN(Cc1cccs1)C(=S)S)Cc1cccs1	98
Cc1cc(C(=O)N/N=C/c2ccc(-c3cccc(C(=O)O)c3)o2)n[nH]1	n
CN1C(=O)/C(=C\c2ccc(-c3ccc(F)c(Cl)c3)o2)SC1=S	n
COc1ccc(/C=C2\SC(=S)N(CCCCCC(=O)Nc3ccccc3C(=O)O)C2=O)cc1	n
COc1ccc(-c2cc(C(=O)NCCc3ccccc3)c3ccccc3n2)cc1OC	n
O=C(Cn1cc(/C=C2/C(=O)NC(=O)N(c3cccc(F)c3)C2=O)c2ccccc21)Nc1ccccc1	n
Cc1cc(OCC(=O)Nc2cc(Cl)cc(Cl)c2)ccc1Cl	n
O=C1NC(=S)N(c2ccccc2)C(=O)/C1=C/c1cc(Br)c(O)c(Br)c1	n
CC(=O)c1cccc(NC(=O)/C(=C/c2cccc3ccccc23)NC(=O)c2ccc(C)cc2)c1	n
NS(=O)(=O)c1ccc(CNC2CC(=O)N(CCc3ccccc3)C2=O)cc1 (centres undefined)	n
COc1ccc(C(=O)N2N=C(C)CC2(O)c2ccc(Br)cc2)cc1 (centres undefined)	n
O=C(COC(=O)c1ccc(C#CC2(O)CCCCC2)cc1)c1ccc(Br)cc1	n
Cc1ccc(C)n1-c1ccc(Cl)cc1C(=O)O	84.6
SMILES	DUSP3 inh
OCc1nc2ccccc2n1Cc1ccc2ccccc2c1	n
O=C1C(=O)N(c2cccnc2)C(c2ccccc2)/C1=C(\O)c1ccc(Cl)cc1 (centres undefined)	n
CC(=O)NNC(=O)COc1ccc(Br)cc1	n
O=C(NCc1ccccn1)C(=O)Nc1nccs1	n
Cc1ccc(C)n1-c1ccc(Cl)c(C(=O)O)c1	n
CN(C)c1ccc(/C=N/NC(=O)c2cc(Br)ccc2O)cc1	n
CC(C)c1ccc(/C=C2\SC(=S)NC2=O)cc1[N+](=O)[O-]	79
CCOc1cccc(=O)c2c(C)[nH]c(C)c12	75.3
Cc1no[n+]([O-])c1COc1ccc(C=C2C(=O)NC(=O)NC2=O)cc1	n
CN(C)c1ccc(/C=N/S(=O)(=O)CCc2ccccc2)cc1	n
Cc1ccc(-c2ccccc2)n1-c1ccc(C(=O)O)cc1	n
CCOC(=O)C(=CNc1ccc(C(=O)OC)cc1)C(=O)OCC	n
O=C1C=C/C(=N\S(=O)(=O)c2cc(Cl)ccc2Cl)C=C1Cl	n
CC(=O)NC1=NC(=O)/C(=C/c2cc(Cl)ccc2OCc2c(F)cccc2Cl)S1	n
CCCOC(=O)c1ccc(NC(=O)CCC)cc1	111
O=C(COc1ccc(Cl)cc1Cl)Oc1ccccc1[N+](=O)[O-]	n
O=C(COc1cccc2ccccc12)Nc1ccc2c(c1)OCCO2	n
CCOc1ccccc1NC(=O)c1c(N)sc2c1CCCCC2	74.7
COCCOC(=O)C1=C(C)NC(=O)CC1c1c(F)cccc1Cl (centres undefined)	n
C=CCN1C(=O)/C(=C\c2ccc(-c3ccc([N+](=O)[O-])cc3)o2)C(=O)NC1=S	62.0
